Test systems include RPMI-8226 leukemia; OVCAR-8 ovarian; OVCAR-5 ovarian; IGROV1 ovarian; OVCAR-3 ovarian; HS 578T breast; NCI/ADR-RES ovarian; T-47D breast; BT-549 breast; MDA-MB-435 melanoma; SW-620 colon; HCT-116 colon; HCC-2998 colon; KM12 colon; OVCAR-4 ovarian; MCF7 breast; SK-OV-3 ovarian.
Common to all, as to experiment: NCI-60 one-dose screen, 48 h (100 = growth as untreated, 0 = no growth, -100 = all killed)
Settings in all cases: 10 µM unless noted

This is part of a sample that, as a whole, favours compounds with a hit. Of some 83,000 tested, about 20% had one in any assay.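 Percent growth is the endpoint: 0 to 100 indicates growth inhibition (40 means 60% inhibition), 0 means no net growth, and negative values indicate cell death.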 A number with no mark means an inactive call. Active and inactive are the calls of the source. How the source made its calls: active means growth percent below 10; inactive means the rest.

Regarding `CCCCCCCCCCC[C@@H](C[C@H]1OC(=O)[C@H]1CCCCCC)OC(=O)[C@@H](CC(C)C)NC=O`, the growth in the experiment with RPMI-8226 leukemia was 0.857% (active); in the experiment on OVCAR-8 ovarian, 62.9%; in the experiment with OVCAR-5 ovarian it was 94.4%; with IGROV1 ovarian, 60.3%; in the experiment with OVCAR-3 ovarian, 69%; with HS 578T breast it was 53.6%. The growth with NCI/ADR-RES ovarian was 37.5%; with T-47D breast, 76.5%; in the experiment on BT-549 breast it was 31.6%; with MDA-MB-435 melanoma, 69%; in the experiment on SW-620 colon it was 77.6%; in the experiment on HCT-116 colon it was 34%. Besides, the growth is 55.1% with HCC-2998 colon and 53% in the experiment with KM12 colon.
Turning to `O=C(c1nn(-c2ccc(Cl)cc2)cc1O)n1nc(C(F)(F)F)cc1-c1ccccc1`, the growth is -10.4% (active) with RPMI-8226 leukemia; 22.9% in the experiment on OVCAR-8 ovarian; 58.7% in the experiment on OVCAR-5 ovarian; 29.2% in the experiment with OVCAR-4 ovarian; 34.9% in the experiment with IGROV1 ovarian; -1.65% (active) in the experiment with OVCAR-3 ovarian. The growth in the experiment on HS 578T breast was 15.8%; in the experiment with NCI/ADR-RES ovarian, 19.4%; in the experiment on T-47D breast, 44.9%; with MDA-MB-435 melanoma, 48.1%; in the experiment on SW-620 colon, 39.6%; in the experiment on MCF7 breast, 44%. Besides, the growth was 8.39% (active) in the experiment with HCT-116 colon, 43.2% in the experiment on HCC-2998 colon and 50.8% in the experiment on KM12 colon.
On to `CCCc1cccc(CCC)c1O`, for which the growth in the experiment with RPMI-8226 leukemia is 111%; with OVCAR-8 ovarian it was 107%; with OVCAR-5 ovarian it was 117%; with SK-OV-3 ovarian, 110%; with IGROV1 ovarian, 125%; in the experiment with OVCAR-3 ovarian, 117%. Also, the growth was 107% in the experiment with HS 578T breast; 103% with NCI/ADR-RES ovarian; 104% with T-47D breast; 117% in the experiment on BT-549 breast; 106% with MDA-MB-435 melanoma; 104% with SW-620 colon. Besides, the growth is 113% in the experiment on MCF7 breast, 115% with HCT-116 colon, 100% in the experiment with HCC-2998 colon and 112% in the experiment with KM12 colon.
`Cc1cc(C)n(C(=O)c2nn(-c3ccc(Cl)cc3)cc2O)n1`: the growth in the experiment with RPMI-8226 leukemia is -0.413% (active); in the experiment with OVCAR-8 ovarian it was 26.3%; in the experiment with OVCAR-5 ovarian, 64.1%; in the experiment with OVCAR-4 ovarian, 67.7%; in the experiment with IGROV1 ovarian, 25.3%; in the experiment with OVCAR-3 ovarian it was 50.9%. Moreover, the growth was 7.1% (active) in the experiment with HS 578T breast; 22.6% in the experiment with NCI/ADR-RES ovarian; 46.3% with T-47D breast; 32.1% in the experiment on MDA-MB-435 melanoma; 81.4% in the experiment on SW-620 colon; 81% with MCF7 breast. For the same compound, the growth in the experiment with HCT-116 colon is 8.59% (active); with HCC-2998 colon, 82.8%; with KM12 colon, 36.3%.
Turning to `CCC(C)(C)C(=O)O[C@H]1C[C@@H](C)C=C2C=C[C@H](C)[C@H](CC[C@@H]3C[C@@H](O)CC(=O)O3)[C@H]21`, the growth in the experiment with RPMI-8226 leukemia is 62.7%; in the experiment on OVCAR-8 ovarian it was 48%; in the experiment with OVCAR-5 ovarian, 87.1%; in the experiment with OVCAR-4 ovarian, 86.6%; with IGROV1 ovarian it was 28.8%; with OVCAR-3 ovarian, 85.7%. Besides, the growth in the experiment on HS 578T breast is 42.4%; in the experiment with NCI/ADR-RES ovarian, 25.5%; in the experiment on T-47D breast, 92.1%; in the experiment on BT-549 breast, 84%; with MDA-MB-435 melanoma it was 68.8%; with SW-620 colon it was 61.2%. For the same compound, the values for the growth in the experiment with HCT-116 colon, with HCC-2998 colon and in the experiment with KM12 colon were 20.4%, 71.9% and 90.7%, respectively.
For the compound `COc1ccc(-c2c(-c3cc(OC)c(OC)c(OC)c3)noc2N)cc1`, the growth in the experiment with RPMI-8226 leukemia is 10.9%; in the experiment on OVCAR-8 ovarian, 24.9%; in the experiment on OVCAR-4 ovarian it was 38.8%; with SK-OV-3 ovarian, 20.6%; in the experiment on IGROV1 ovarian it was 22.4%; in the experiment on OVCAR-3 ovarian, -29.7% (active). Also, the growth in the experiment on HS 578T breast is 30%; in the experiment with NCI/ADR-RES ovarian it was 11.1%; with T-47D breast, 61.2%; in the experiment on BT-549 breast, 13.2%; in the experiment with MDA-MB-435 melanoma, -6.19% (active); in the experiment on SW-620 colon it was 21.7%. Further, the growth in the experiment with MCF7 breast is 17.1%; with HCT-116 colon, 8.77% (active); in the experiment with HCC-2998 colon, 17.4%; with KM12 colon it was 7.28% (active).
For the compound `CC1=CSC2=NCCN12`, the growth in the experiment with RPMI-8226 leukemia is 106%; with OVCAR-8 ovarian, 112%; with OVCAR-5 ovarian, 107%; with OVCAR-4 ovarian, 103%; in the experiment with IGROV1 ovarian, 108%; in the experiment on OVCAR-3 ovarian, 113%. Besides, the growth in the experiment on HS 578T breast is 110%; in the experiment on NCI/ADR-RES ovarian it was 100%; in the experiment with T-47D breast, 109%; in the experiment on MDA-MB-435 melanoma it was 111%; in the experiment on SW-620 colon, 102%; with MCF7 breast, 96.6%. Besides, the values for the growth in the experiment on HCT-116 colon and with KM12 colon were 111% and 109%, respectively.
Regarding `CCCCCCC(C)(O)c1ccccc1` (centres undefined), the growth is 107% in the experiment on RPMI-8226 leukemia; 115% in the experiment with OVCAR-8 ovarian; 98.5% with OVCAR-5 ovarian; 110% in the experiment with OVCAR-4 ovarian; 122% in the experiment with IGROV1 ovarian; 117% in the experiment on OVCAR-3 ovarian. For the same compound, the growth was 117% with HS 578T breast; 101% in the experiment with NCI/ADR-RES ovarian; 101% with T-47D breast; 106% with MDA-MB-435 melanoma; 107% with SW-620 colon; 97.4% with MCF7 breast. Besides, the growth in the experiment with HCT-116 colon was 109%; in the experiment on HCC-2998 colon, 102%; in the experiment with KM12 colon, 107%.
With `CC(C)(C)c1ccc(C(O)CCCN2CCC(C(O)(c3ccccc3)c3ccccc3)CC2)cc1` (centres undefined), the growth in the experiment with RPMI-8226 leukemia was -38.8% (active); with OVCAR-8 ovarian, -38.5% (active); in the experiment on OVCAR-5 ovarian it was -20.7% (active); in the experiment with SK-OV-3 ovarian, -48.9% (active); in the experiment with IGROV1 ovarian, 34.7%; with OVCAR-3 ovarian, -83.9% (active). In addition, the growth in the experiment on HS 578T breast was -45.3% (active); in the experiment on NCI/ADR-RES ovarian, -46.6% (active); in the experiment on T-47D breast it was -69.3% (active); in the experiment on BT-549 breast, 42.1%; in the experiment on MDA-MB-435 melanoma, -93.2% (active); in the experiment on SW-620 colon, -77.1% (active). The growth was -100% (active) with HCT-116 colon, -90.1% (active) in the experiment with HCC-2998 colon and -73.5% (active) in the experiment on KM12 colon.
Consider `Clc1ccc(-c2nc(-c3cccs3)no2)c(Cl)c1`, for which the growth in the experiment with RPMI-8226 leukemia is 86%; in the experiment on OVCAR-8 ovarian, 97.1%; in the experiment on SK-OV-3 ovarian it was 93.9%; with IGROV1 ovarian it was 66.8%; with OVCAR-3 ovarian, 99.2%; in the experiment on HS 578T breast, 96.1%. Moreover, the growth in the experiment on NCI/ADR-RES ovarian is 103%; with T-47D breast it was 51.7%; in the experiment with BT-549 breast, 83%; with MDA-MB-435 melanoma it was 111%; in the experiment on SW-620 colon it was 88.1%; in the experiment with MCF7 breast, 29.2%. The growth with HCT-116 colon was 94.6%; with KM12 colon, 99.3%.

Source of the values: PubChem BioAssay (NCI).
